Most compounds without a hit are left out; they make up all but 11% or so of the library.
FBPA coupling cs – counter-screen for Giardia aldolase inhibitors: coupling enzyme system; coupling enzyme system counterscreen, AmpLite Red fluorescence; activity change, negative = inhibition, % at 58.2 µM, hits read low; actives 0.67% (n = 290,000); in the data active means activity change below about -30%
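Coupling enzymes only (glyceraldehyde-3-phosphate) + compound, at 57.5 uM final, 10 min RT; add substrate/coupling/AmpLite Red mix, 20 min RT; fluorescence ex 525/em 598 nm. Actives flag coupling-system interference.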
Tau FP inhib – tau fibrillization inhibition (FP) | AID 1468 | P10636 | K18 P301L tau heparin fibrillization, Alexa594 FP, 6 h | actives 0.39% (n = 280,000) | Potency, µM (doses to about 57.7 µM), for the others: at the top dose activity, negative = inhibition, most hits filed as inhibitors; further: potency means the concentration at half of the fitted maximal effect; nearly all actives have a fitted effect of over 55% in size
Target sequence (P10636 561-689 P618L limits assumed): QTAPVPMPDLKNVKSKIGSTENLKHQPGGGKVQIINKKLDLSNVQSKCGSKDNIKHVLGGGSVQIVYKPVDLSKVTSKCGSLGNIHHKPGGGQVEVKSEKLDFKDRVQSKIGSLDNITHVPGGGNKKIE
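Quantitative HTS format: compounds meet 15 uM recombinant K18 P301L tau and Alexa 594-tau tracer in 100 mM sodium acetate pH 7; 20 uM heparin triggers fibrillization at 37 C over 6 hr; FP gives the signal.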
G9a block – inhibitors of human histone lysine methyltransferase G9a. Q96KQ7. G9a H3K9 monomethylation, AlphaScreen, 2 h. Potency, µM (titrated, usually from 102 µM), inactives show top-dose activity, negative = inhibition, hits mostly inhibitors. actives 8.8% (n = 350,000). AID 504332; further: potency means the concentration at half of the fitted maximal effect; nearly all actives have a fitted effect of over 75% in size
Target sequence (Q96KQ7 913-1193 limits assumed): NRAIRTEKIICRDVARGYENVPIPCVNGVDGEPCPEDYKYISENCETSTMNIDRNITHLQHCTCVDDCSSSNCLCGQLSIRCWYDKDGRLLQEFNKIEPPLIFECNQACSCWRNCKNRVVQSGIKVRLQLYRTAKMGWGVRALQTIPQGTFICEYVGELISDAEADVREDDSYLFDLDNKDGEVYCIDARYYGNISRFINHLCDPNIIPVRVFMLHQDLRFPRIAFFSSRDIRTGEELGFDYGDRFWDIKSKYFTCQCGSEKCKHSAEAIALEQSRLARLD
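Enzyme 20 nM + cpd, 15 min RT; add b-H3K9 pep 500 nM / SAM 20 uM; 2 h RT; anti-H3K9me1 Ab 0.5 ug/mL + SA donor / anti-rabbit acceptor beads 20 ug/mL each, 10 min; AlphaScreen read.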
Tau fluor counter – counter-screen for tau fibril formation inhibitors | tau K18 P301L Alexa594 fluorescence, heparin fibrillization | AID 1463 | Potency, µM (highest dose often 57.7 µM), inactives show at the top dose activity change, negative = decrease | actives 0.93% (n = 280,000); further: potency means the concentration at half of the fitted maximal effect; nearly all actives have a fitted effect of over 55% in size
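Human K18 P301L tau (15 uM unlabeled plus 0.24 uM Alexa 594-labeled, final) in 100 mM sodium acetate pH 7 was mixed with compound and 20 uM heparin and incubated 6 hr at 37 C.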
Tau fibril ThT – blocks human tau fibril formation measured by thioflavin T. Potency, µM (titrated, usually from 57.4 µM), for the others: at the top dose activity, negative = inhibition, actives largely listed as inhibitors. recombinant tau K18 P301L (four-repeat tau fragment), heparin-induced fibrillization, ThT fluorescence. AID 1460. P10636. actives 2.1% (n = 270,000); further: potency means the concentration at half of the fitted maximal effect; nearly all actives have a fitted effect of over 55% in size
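Tau K18 P301L fragment (15 uM unlabeled plus 0.24 uM Alexa 594-labeled) in 100 mM sodium acetate pH 7 with compound, fibrillization induced by 20 uM heparin for 6 hr at 37 C. Thioflavin T (30 uM) added, fluorescence read after 1 hr (ex 450, em 510 nm).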
Sfp inh – inhibitors of Bacillus subtilis Sfp phosphopantetheinyl transferase | Biochemical Sfp PPTase activity, qHTS | Q9F4F7 | actives 3.5% (n = 310,000) | Potency, µM, for the others: largest response in the series, negative = inhibition, hits mostly inhibitors;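 further: the enzyme is Sfp with the accession as filed and its product quenches rhodamine fluorescence; potency means the concentration at half of the fitted maximal effect; 0% = enzyme reaction without inhibitor and -100% = no enzyme wells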
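Buffer: 50 mM Hepes-Na pH 7.6, 10 mM MgCl2, 0.01% Nonidet P-40, 0.01% BSA. Enzyme 15 nM, pre-exposed to compound 15 min; substrates then added and fluorescence change tracked over 30 min.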
* = called active by the depositor; ! = not active in a repeat; [ ] = remark or other dose. Unless noted, the call rests on the fitted dose curve; in most records, active means well fitted curve in the direction sought with a large enough effect; inconclusive means small, poorly fitted or top-dose-only effect, or another doubt; inactive means no such curve, though single readings can be large; an effect the other way counts as inactive or inconclusive. Unless noted, on the % scale 0 is the no-effect control and ±100 the full control effect.

How did Cn1c(=O)cc(NCc2ccccc2)[nH]c1=O do in these assays?
FBPA coupling cs: 2; Tau FP inhib: -2%; G9a block: -26%[2.33 µM]; Tau fluor counter: -1%; Tau fibril ThT: 4%; Sfp inh: 1%

How did CCCCn1c(SCC(=O)Nc2cccc(OC)c2)nc2ccsc2c1=O do in these assays?
Tau FP inhib: -14%; G9a block: 9%[59 µM]; Tau fluor counter: inconclusive; Tau fibril ThT: 2%

How did CCc1ccccc1S(=O)(=O)Cc1ccc(C(=O)N2CCN(c3ccccn3)CC2)o1 do in these assays?
FBPA coupling cs: -3; Tau FP inhib: 10%; G9a block: 79µM*; Tau fluor counter: -9%; Tau fibril ThT: -8%; Sfp inh: inconclusive

Results for C/C(=N/Nc1ccccc1[N+](=O)[O-])c1ccc([N+](=O)[O-])cc1 ?
FBPA coupling cs: 0; G9a block: -15%[2.33 µM]; Sfp inh: 6%

How did Cc1ccc(O)c(CNc2ccccn2)c1 do in these assays?
FBPA coupling cs: 0; Tau FP inhib: 1%; G9a block: -31%; Tau fluor counter: -1%; Tau fibril ThT: 5%; Sfp inh: 6%

What do the screens show for `O=[N+]([O-])c1ccc(COc2cccc(CNc3ccc(F)cc3)c2)cc1`?
FBPA coupling cs: -9; Tau FP inhib: 12%; G9a block: inconclusive; Tau fluor counter: inconclusive; Tau fibril ThT: inconclusive; Sfp inh: -1%

Results for CCN(CC)C(=O)Cn1cc(S(=O)(=O)CC(=O)Nc2ccc(C(N)=O)cc2)c2ccccc21 ?
FBPA coupling cs: 2; G9a block: 45µM*; Sfp inh: 5%

How did CCOC(=O)OCC1OC(c2ccccc2)C=CC1Oc1ccc(F)cc1C (stereo not given) do in these assays?
FBPA coupling cs: 1; Tau FP inhib: -6%[11.6 µM]; Tau fluor counter: -10%[11.6 µM]; Tau fibril ThT: -10%[11.5 µM]; Sfp inh: 5%

How did CCc1ccc(NC(=S)Nc2cccc3cnccc23)cc1 do in these assays?
FBPA coupling cs: -49*; Tau FP inhib: inconclusive; G9a block: 45µM*; Tau fluor counter: inconclusive; Tau fibril ThT: inconclusive; Sfp inh: 22µM*

Results for COc1ccc(/C=N/NC(=O)c2cccc([N+](=O)[O-])c2)cc1OS(=O)(=O)c1ccc(C)cc1 ?
FBPA coupling cs: 1; Tau FP inhib: -6%; G9a block: 20%; Tau fluor counter: inconclusive; Tau fibril ThT: -5%; Sfp inh: 14%

Results for CC(=O)Nc1ccc(N2C(=O)CC(Sc3nc4ccccc4s3)C2=O)cc1 (stereo not given) ?
FBPA coupling cs: 1; Tau FP inhib: -13%; G9a block: 28µM*; Tau fluor counter: -18%; Tau fibril ThT: -15%; Sfp inh: -8%

Results for Cc1ccc(NC(=O)CN2C(=O)C3(SCC(=O)N3c3cccc(Cl)c3)c3ccccc32)cc1C (stereo not given) ?
Tau FP inhib: inconclusive; G9a block: -9%[59 µM]; Tau fluor counter: inconclusive; Tau fibril ThT: 2%

What do the screens show for `O=C(CCCn1c(=O)c2sccc2n(Cc2c(F)cccc2Cl)c1=O)NCc1ccccc1`?
Tau FP inhib: -2%; G9a block: 39%[59 µM]; Tau fluor counter: -19%; Tau fibril ThT: -15%

What do the screens show for `O=C(NCc1cccs1)c1ccccc1F`?
FBPA coupling cs: 0; Tau FP inhib: 9%; G9a block: -10%[59 µM]; Tau fluor counter: -4%; Tau fibril ThT: -13%; Sfp inh: 14%

Results for CCCN(CCC)CCNC(=O)C1CCCN(S(=O)(=O)c2cccc3nsnc23)C1 (stereo not given) ?
Tau FP inhib: -5%; G9a block: 6%[59 µM]; Tau fluor counter: -8%; Tau fibril ThT: -4%

Results for C/C(=N\Nc1ccc([N+](=O)[O-])cc1)c1cccc(N)c1 ?
FBPA coupling cs: -24; Tau FP inhib: inconclusive; G9a block: -4%; Tau fluor counter: 16µM*[quencher]; Tau fibril ThT: 3.5µM*; Sfp inh: -7%

How did CN(C)S(=O)(=O)c1ccc(Cl)c(C(=O)NNC(=O)Cn2ccc(C(F)(F)F)n2)c1 do in these assays?
G9a block: 11%

What do the screens show for `O=[N+]([O-])c1ccc(-c2csc(Nc3ccccc3)[n+]2Cc2ccccc2)cc1`?
FBPA coupling cs: 0; Tau FP inhib: 7%; G9a block: inconclusive; Tau fluor counter: 1%; Tau fibril ThT: 2%; Sfp inh: -10%

What do the screens show for `COC(=O)C1=C(C)N(Cc2ccccc2)C(=NCCc2cccnc2)N[C@H]1c1ccccc1`?
FBPA coupling cs: 2; G9a block: 32µM*!; Sfp inh: 2%

How did CCc1cccc(OCCn2ccnc2)c1 do in these assays?
FBPA coupling cs: 1; Tau FP inhib: -6%; G9a block: 8.9µM*; Tau fluor counter: -8%; Tau fibril ThT: -4%; Sfp inh: -5%

Results for Nc1ccc(N2CCCCC2)c2nonc12 ?
FBPA coupling cs: -53*; Tau FP inhib: inconclusive; Tau fluor counter: inconclusive; Tau fibril ThT: 8.9µM*; Sfp inh: inconclusive

What do the screens show for `CCOc1ccccc1NC(=O)Nc1nnc(N2CCCC(C)C2)s1` (stereo not given)?
Tau FP inhib: 7%; G9a block: 5%[59 µM]; Tau fluor counter: 1%; Tau fibril ThT: 1%

Results for O=C(O)Cn1cnc2scc(-c3cccs3)c2c1=O ?
FBPA coupling cs: 7; Tau FP inhib: 4%; G9a block: inconclusive; Tau fluor counter: -6%; Tau fibril ThT: -8%; Sfp inh: 56µM*

Results for CCc1cc2c(=O)c(-c3ccc4c(c3)OCCO4)coc2cc1OS(C)(=O)=O ?
FBPA coupling cs: -6; Tau FP inhib: -8%; G9a block: -2%; Tau fluor counter: -29%; Tau fibril ThT: -17%; Sfp inh: -10%

What do the screens show for `COC(=O)COC(=O)c1ccc(-n2nnnc2SC)cc1`?
FBPA coupling cs: 4; Tau FP inhib: 3%; G9a block: -3%[2.33 µM]; Tau fluor counter: -7%; Tau fibril ThT: -1%; Sfp inh: 8%

Results for CC(C)OC(=O)C1Cc2ccccc2CN1S(=O)(=O)c1cccs1 (stereo not given) ?
FBPA coupling cs: 0; G9a block: 79µM*; Sfp inh: 7%

What do the screens show for `O=C(NCc1ccccc1)c1nc[nH]c1C(=O)NCc1ccccc1`?
FBPA coupling cs: 5; Tau FP inhib: 7%; G9a block: 50µM*; Tau fluor counter: -10%; Tau fibril ThT: -4%; Sfp inh: -2%

Results for COCc1cc(C)n(CC(=O)N/N=C/c2ccc(-c3ccc(Cl)c(C(=O)O)c3)o2)c(=O)c1C#N ?
FBPA coupling cs: -12; Tau FP inhib: 1%; G9a block: -40%[59 µM]; Tau fluor counter: -6%; Tau fibril ThT: 1%; Sfp inh: inconclusive

How did COC(=O)[C@@]1(Cc2ccc(OC)cc2)[C@H]2c3cc(C(=O)N(C)C)n(CCO)c3C[C@H]2CN1C(=O)c1ccccc1 do in these assays?
FBPA coupling cs: 2; Tau FP inhib: -4%; Tau fluor counter: -8%; Tau fibril ThT: -6%; Sfp inh: 22%

Results for COc1cccc(COCC(O)Cn2cnc3cc(C)c(C)cc32)c1 (stereo not given) ?
FBPA coupling cs: -6; Tau FP inhib: -8%; G9a block: 6.3µM*; Tau fluor counter: -6%; Tau fibril ThT: -4%; Sfp inh: -14%

Results for CC(C)NS(=O)(=O)c1ccc(CCC(=O)N2CCCC2)cc1 ?
FBPA coupling cs: -2; Tau FP inhib: -3%; Tau fluor counter: 2%; Tau fibril ThT: 1%; Sfp inh: 5%

Bioassay records (PubChem)
